Test results taken from ChEMBL document CHEMBL2218924, “A broad activity screen in support of a chemogenomic map for kinase signalling research and drug discovery” (Biochem J, 2013).

Assays:
[1] = molecular target: Platelet-derived growth factor receptor beta (Homo sapiens) (UniProt P09619); conditions: at 1 µM
[2] = molecular target: Platelet-derived growth factor receptor beta (Homo sapiens) (UniProt P09619); conditions: at 10 µM
[3] = molecular target: T1, 3-phosphoinositide-dependent protein kinase 1 (Homo sapiens) (UniProt O15530); conditions: at 1 µM
T1 sequence (whole entry): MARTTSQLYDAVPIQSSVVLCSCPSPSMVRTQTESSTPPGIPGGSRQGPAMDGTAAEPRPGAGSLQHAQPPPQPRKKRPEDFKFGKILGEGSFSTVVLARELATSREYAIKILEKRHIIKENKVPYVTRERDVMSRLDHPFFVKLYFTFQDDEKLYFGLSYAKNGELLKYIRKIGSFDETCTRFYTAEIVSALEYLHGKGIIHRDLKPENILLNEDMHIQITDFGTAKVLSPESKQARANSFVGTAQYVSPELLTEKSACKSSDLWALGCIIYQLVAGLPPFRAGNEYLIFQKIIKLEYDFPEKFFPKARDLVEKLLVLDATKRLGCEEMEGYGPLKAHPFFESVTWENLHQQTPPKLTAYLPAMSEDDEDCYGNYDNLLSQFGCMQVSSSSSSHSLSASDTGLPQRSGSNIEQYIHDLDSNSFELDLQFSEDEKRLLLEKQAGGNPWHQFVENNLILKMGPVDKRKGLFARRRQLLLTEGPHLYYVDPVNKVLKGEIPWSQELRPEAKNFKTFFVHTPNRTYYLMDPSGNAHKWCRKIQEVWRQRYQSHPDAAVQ

[4] = molecular target: T1, 3-phosphoinositide-dependent protein kinase 1 (Homo sapiens); conditions: at 10 µM
[5] = molecular target: cAMP-dependent protein kinase catalytic subunit alpha (Homo sapiens) (UniProt P17612); conditions: at 10 µM
[6] = molecular target: RAC-gamma serine/threonine-protein kinase (Homo sapiens) (UniProt Q9Y243); conditions: at 1 µM
[7] = molecular target: RAC-gamma serine/threonine-protein kinase (Homo sapiens) (UniProt Q9Y243); conditions: at 10 µM
[8] = molecular target: Platelet-derived growth factor receptor alpha (Homo sapiens) (UniProt P16234); conditions: at 1 µM
[9] = molecular target: Platelet-derived growth factor receptor alpha (Homo sapiens) (UniProt P16234); conditions: at 10 µM
[10] = molecular target: cAMP-dependent protein kinase catalytic subunit alpha (Homo sapiens) (UniProt P17612); conditions: at 1 µM

RAC-gamma serine/threonine-protein kinase (Homo sapiens), sequence (Q9Y243 whole entry): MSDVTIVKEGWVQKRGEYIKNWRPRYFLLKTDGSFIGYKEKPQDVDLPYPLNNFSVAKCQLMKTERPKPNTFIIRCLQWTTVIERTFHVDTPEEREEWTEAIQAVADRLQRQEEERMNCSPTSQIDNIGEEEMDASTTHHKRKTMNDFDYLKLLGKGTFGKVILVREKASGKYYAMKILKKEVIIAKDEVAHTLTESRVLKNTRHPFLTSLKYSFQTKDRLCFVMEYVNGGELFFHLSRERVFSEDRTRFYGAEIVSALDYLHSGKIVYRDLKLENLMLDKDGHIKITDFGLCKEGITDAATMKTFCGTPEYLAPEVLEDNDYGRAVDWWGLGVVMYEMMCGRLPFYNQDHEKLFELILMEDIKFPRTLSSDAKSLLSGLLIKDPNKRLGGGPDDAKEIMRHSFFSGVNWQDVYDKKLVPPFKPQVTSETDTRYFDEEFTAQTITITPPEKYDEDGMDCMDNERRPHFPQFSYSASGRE
Platelet-derived growth factor receptor alpha (Homo sapiens), sequence (P16234 whole entry): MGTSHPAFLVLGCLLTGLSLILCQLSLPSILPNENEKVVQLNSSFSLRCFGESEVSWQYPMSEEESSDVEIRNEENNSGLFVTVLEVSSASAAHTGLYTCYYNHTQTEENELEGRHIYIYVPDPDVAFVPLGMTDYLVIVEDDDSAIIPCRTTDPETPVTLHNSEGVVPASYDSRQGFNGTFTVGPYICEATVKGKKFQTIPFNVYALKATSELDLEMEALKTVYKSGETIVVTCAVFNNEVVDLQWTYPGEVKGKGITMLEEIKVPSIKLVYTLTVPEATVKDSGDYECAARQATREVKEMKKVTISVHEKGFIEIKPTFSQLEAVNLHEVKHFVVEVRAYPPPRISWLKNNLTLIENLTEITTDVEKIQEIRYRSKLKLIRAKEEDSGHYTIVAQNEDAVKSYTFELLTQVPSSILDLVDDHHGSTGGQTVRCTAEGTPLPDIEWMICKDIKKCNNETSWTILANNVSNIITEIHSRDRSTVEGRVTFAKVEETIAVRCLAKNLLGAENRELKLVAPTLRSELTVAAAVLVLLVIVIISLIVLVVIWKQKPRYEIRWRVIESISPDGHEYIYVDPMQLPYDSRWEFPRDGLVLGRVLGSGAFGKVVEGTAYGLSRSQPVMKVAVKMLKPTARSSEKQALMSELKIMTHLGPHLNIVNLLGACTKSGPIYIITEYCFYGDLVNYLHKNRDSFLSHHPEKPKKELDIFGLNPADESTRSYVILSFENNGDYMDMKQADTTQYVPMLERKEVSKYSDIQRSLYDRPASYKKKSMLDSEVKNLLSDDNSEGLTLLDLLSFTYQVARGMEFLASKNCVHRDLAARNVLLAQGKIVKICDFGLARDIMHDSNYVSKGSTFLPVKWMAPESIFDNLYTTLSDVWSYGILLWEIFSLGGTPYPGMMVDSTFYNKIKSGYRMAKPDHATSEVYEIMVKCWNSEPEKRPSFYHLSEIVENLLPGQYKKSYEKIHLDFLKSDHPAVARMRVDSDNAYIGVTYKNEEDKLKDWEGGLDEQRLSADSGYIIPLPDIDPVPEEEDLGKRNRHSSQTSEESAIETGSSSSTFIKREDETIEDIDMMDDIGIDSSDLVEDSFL
Platelet-derived growth factor receptor beta (Homo sapiens), sequence (P09619 whole entry): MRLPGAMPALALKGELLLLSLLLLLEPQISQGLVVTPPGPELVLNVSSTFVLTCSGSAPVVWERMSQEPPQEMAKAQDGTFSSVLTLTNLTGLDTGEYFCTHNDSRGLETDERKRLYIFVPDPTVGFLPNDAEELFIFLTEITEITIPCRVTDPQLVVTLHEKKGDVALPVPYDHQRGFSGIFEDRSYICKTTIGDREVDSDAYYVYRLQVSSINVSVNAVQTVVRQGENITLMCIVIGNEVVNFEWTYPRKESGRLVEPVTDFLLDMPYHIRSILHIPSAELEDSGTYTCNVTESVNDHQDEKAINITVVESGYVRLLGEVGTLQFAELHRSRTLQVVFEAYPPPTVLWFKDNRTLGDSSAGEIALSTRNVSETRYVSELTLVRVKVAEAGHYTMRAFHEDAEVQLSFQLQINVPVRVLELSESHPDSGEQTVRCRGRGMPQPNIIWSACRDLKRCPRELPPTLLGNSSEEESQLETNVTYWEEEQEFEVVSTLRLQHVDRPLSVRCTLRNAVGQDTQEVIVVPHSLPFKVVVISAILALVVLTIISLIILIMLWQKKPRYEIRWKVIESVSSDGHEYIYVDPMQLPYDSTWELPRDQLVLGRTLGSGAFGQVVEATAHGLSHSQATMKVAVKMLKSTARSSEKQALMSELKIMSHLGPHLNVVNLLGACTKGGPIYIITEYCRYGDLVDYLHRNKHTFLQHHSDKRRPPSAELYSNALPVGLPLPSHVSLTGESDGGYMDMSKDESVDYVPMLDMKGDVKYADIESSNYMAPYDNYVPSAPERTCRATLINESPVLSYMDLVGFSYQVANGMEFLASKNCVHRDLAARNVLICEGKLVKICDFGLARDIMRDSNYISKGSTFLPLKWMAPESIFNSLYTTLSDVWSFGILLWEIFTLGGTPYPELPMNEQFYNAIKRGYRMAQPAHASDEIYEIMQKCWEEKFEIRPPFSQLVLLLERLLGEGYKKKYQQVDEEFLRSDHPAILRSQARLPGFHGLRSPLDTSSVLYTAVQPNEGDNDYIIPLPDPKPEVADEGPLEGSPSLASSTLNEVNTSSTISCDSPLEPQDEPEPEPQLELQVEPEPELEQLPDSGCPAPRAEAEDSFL

| Structure (SMILES) | residual activity [1] | residual activity [2] | residual activity [3] | residual activity [4] | residual activity [5] | residual activity [6] | residual activity [7] | residual activity [8] | residual activity [9] | residual activity [10] |
| --- | --- | --- | --- | --- | --- | --- | --- | --- | --- | --- |
| c1ccc(-c2n[nH]cc2-c2ccnc3ccccc23)nc1 | 96% | 109% | 104% | 104% | 93% | 96% | 96% | – | – | – |
| COc1ccc(OC)c2c(=S)c3ccccc3[nH]c12 | 99% | 102% | 96% | 96% | 94% | 89% | 84% | 109% | 108% | 87% |
| N#CCCc1ccc2c(c1)-c1[nH]c3ccc([N+](=O)[O-])cc3c1CC(=O)N2 | – | – | 17% | 6% | – | – | – | – | – | – |
| c1ccc2c(-c3ccncc3)c[nH]c2c1 | – | – | 111% | 110% | 50% | 89% | 76% | – | – | 93% |
| CCN(CC)C(=O)c1ccc(Nc2nc(OCC3CCCCC3)c3nc[nH]c3n2)cc1 | 63% | 14% | 20% | 3% | 52% | – | 40% | 65% | 18% | 80% |
| COc1cc2ncc(-c3ccccc3)nc2cc1OC | 97% | 73% | – | – | 74% | – | – | 84% | 27% | 99% |
| COc1cccc(-c2cc(=O)c3ccccc3o2)c1N | 114% | 108% | 114% | 99% | 95% | 100% | 95% | 107% | 110% | 96% |
| Cc1cc2ncc(-c3ccccc3)nc2cc1C | 99% | 96% | – | – | 75% | 90% | 87% | – | – | 86% |
| CCN(CC)CCCCN1c2ccccc2Oc2ccc(Cl)cc21 | 119% | 108% | 131% | 138% | 147% | 126% | 113% | 126% | 104% | 95% |
| O=Nc1c(-c2c(O)[nH]c3ccccc23)[nH]c2ccccc12 | 84% | 26% | 53% | 9% | 54% | 95% | 64% | 87% | 37% | 90% |
| CC(=O)c1ccc(N2CCOCC2)cc1O | 112% | 105% | – | – | 96% | 106% | 104% | – | 107% | 87% |
| O=C(Nc1cccc(Nc2nccc(Nc3cccc(C(F)(F)F)c3)n2)c1)C1CC1 | 99% | 70% | 100% | 93% | 106% | 89% | 67% | 107% | 88% | 75% |
| COc1ccc(CNc2nc(N(CCO)CCO)nc3c2ncn3C(C)C)cc1 | 93% | 100% | 100% | 100% | 85% | 72% | 69% | 101% | 102% | 93% |
| Ic1cccc(CSc2nnc(-c3ccncc3)o2)c1 | 99% | 97% | 56% | 44% | 79% | 92% | 74% | 104% | 97% | 99% |
| CCC(=O)Nc1ccc2ncnc(Nc3cccc(Br)c3)c2c1 | 96% | 92% | 111% | 107% | 102% | 102% | 99% | 117% | 91% | 88% |
| O=C1NC(=O)c2c1c1c3ccccc3[nH]c1c1[nH]c3cc(Br)ccc3c21 | 89% | 76% | 75% | 29% | 101% | 75% | 77% | 101% | 95% | 97% |
| COc1cc2ncnc(Nc3ccc(NC(=O)c4ccccc4)cc3)c2cc1OC | – | 102% | – | 106% | 85% | – | 102% | – | 81% | 71% |
| Cc1cc(Nc2nc(-c3ccccc3)nc3ccccc23)n[nH]1 | 79% | 28% | 94% | 39% | 70% | – | 46% | – | 26% | – |
| COc1cc2ncnc(N3CCN(C(=O)Nc4ccc(Oc5ccccc5)cc4)CC3)c2cc1OC | – | – | 106% | 116% | – | 94% | 112% | 26% | 6% | 102% |
